Reference: PubChem BioAssay AID1159580 (chemical genetic matrix, 2015)
Where “and” joins values, the source holds several entries; their conditions need not be identical. Identical values can stand only once. In all, about 5,500 compounds went through this assay and about 2,000 (36%) were called active. About 18% were inconclusive and are not listed. No stated cut-off is given here; in the data, active means normalized growth mostly below about 0.91 (no sharp cut-off); inconclusive means no clear call, values can overlap the other calls; inactive means mostly above about 0.92. The list shows a part of the results.

Assay: chemical genetic growth profiling, strain panel (AID 1159580);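 further: tested at 20 µM; growth read once vehicle control cultures reached saturation at 30 °C; 1 = growth at the plate median or of vehicle wells; lower values mean less growth of the strain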
Details: growth OD

Measured: normalized growth

CC1=C(/C=C/C(C)=C/C=C/C(C)=C\C(=O)O)C(C)(C)CCC1
inactive: S. cerevisiae deletion strains, locus YJR075W, strain HOC1, active compounds read low 0.962 and 1.01 | S. cerevisiae deletion strains, locus YKL009W, strain mrt4, active compounds read low 0.94 | S. cerevisiae deletion strains, locus YKL068W, active compounds read low 1 | S. cerevisiae deletion strains, locus YKL085W, strain MDH1 (second series), active compounds read low 0.941 | S. cerevisiae deletion strains, locus YKL085W, strain MDH1, active compounds read low 0.941 | S. cerevisiae deletion strains, locus YKL160W, strain elf1, active compounds read low 0.977 | S. cerevisiae deletion strains, locus YKL190W, strain CNB1, active compounds read low 0.989 | S. cerevisiae deletion strains, locus YKR001C, strain vps1, active compounds read low 0.942 | S. cerevisiae deletion strains, locus YKR026C, strain gcn3, active compounds read low 0.982 | S. cerevisiae deletion strains, locus YKR091W, strain srl3, active compounds read low 0.988 | S. cerevisiae deletion strains, locus YLL001W, strain dnm1, active compounds read low 0.93 | S. cerevisiae deletion strains, locus YLL026W, active compounds read low 0.966 | S. cerevisiae deletion strains, locus YLL041C, strain sdh2, active compounds read low 0.99 | S. cerevisiae deletion strains, locus YLR027C, strain aat2, active compounds read low 0.958 | S. cerevisiae deletion strains, locus YLR039C, strain RIC1, active compounds read low 0.866 | S. cerevisiae deletion strains, locus YLR058C, strain SHM2, active compounds read low 1 | S. cerevisiae deletion strains, locus YLR102C, strain apc9, active compounds read low 1 | S. cerevisiae deletion strains, locus YLR113W, strain HOG1, active compounds read low 1.08 | S. cerevisiae deletion strains, locus YLR221C, strain rsa3, active compounds read low 1.02 | S. cerevisiae deletion strains, locus YLR258W, strain gsy2, active compounds read low 0.992 | S. cerevisiae deletion strains, locus YLR262C, strain YPT6 (second series), active compounds read low 0.925 | S. cerevisiae deletion strains, locus YLR262C, strain YPT6, active compounds read low 0.875 | S. cerevisiae deletion strains, locus YLR268W, strain sec22, active compounds read low 0.966 | S. cerevisiae deletion strains, locus YLR320W, strain mms22, active compounds read low 0.993 | S. cerevisiae deletion strains, locus YLR330W, strain CHS5, active compounds read low 1.01 | S. cerevisiae deletion strains, locus YLR342W, strain FKS1 (second series), active compounds read low 0.952 | S. cerevisiae deletion strains, locus YLR342W, strain FKS1, active compounds read low 0.953 | S. cerevisiae deletion strains, locus YLR357W, strain rsc2, active compounds read low 0.982 | S. cerevisiae deletion strains, locus YLR370C, strain arc18, active compounds read low 0.996 | S. cerevisiae deletion strains, locus YLR371W, strain rom2, active compounds read low 1.01 | S. cerevisiae deletion strains, locus YLR384C, strain iki3, active compounds read low 0.973 | S. cerevisiae deletion strains, locus YLR418C, strain cdc73, active compounds read low 0.846 | S. cerevisiae deletion strains, locus YML016C, strain PPZ1, active compounds read low 1 | S. cerevisiae deletion strains, locus YML032C, strain rad52, active compounds read low 0.978 | S. cerevisiae deletion strains, locus YML120C, strain ndi1, active compounds read low 0.977 | S. cerevisiae deletion strains, locus YML124C, strain tub3, active compounds read low 0.998 | S. cerevisiae deletion strains, locus YMR058W, strain fet3, active compounds read low 0.978 | S. cerevisiae deletion strains, locus YMR078C, strain ctf18, active compounds read low 0.998 | S. cerevisiae deletion strains, locus YMR125W, strain sto1, active compounds read low 1.01 | S. cerevisiae deletion strains, locus YMR129W, active compounds read low 0.987 | S. cerevisiae deletion strains, locus YMR205C, strain PFK2, active compounds read low 0.971 | S. cerevisiae deletion strains, locus YMR223W, strain ubp8, active compounds read low 0.976 | S. cerevisiae deletion strains, locus YMR231W, strain pep5, active compounds read low 0.98 | S. cerevisiae deletion strains, locus YMR263W, strain SAP30, active compounds read low 0.956 | S. cerevisiae deletion strains, locus YMR307W, strain GAS1, active compounds read low 0.909 and 1.05 | S. cerevisiae deletion strains, locus YNL067W, strain RPL9B, active compounds read low 0.951 | S. cerevisiae deletion strains, locus YNL071W, strain lat1, active compounds read low 0.994 | S. cerevisiae deletion strains, locus YNL128W, strain TEP1, active compounds read low 0.985 | S. cerevisiae deletion strains, locus YNL153C, strain GIM3, active compounds read low 0.933 | S. cerevisiae deletion strains, locus YNL175C, strain NOP13, active compounds read low 1.02 | S. cerevisiae deletion strains, locus YNL183C, strain NPR1, active compounds read low 0.952 | S. cerevisiae deletion strains, locus YNL197C, strain WHI3, active compounds read low 1.03 | S. cerevisiae deletion strains, locus YNL209W, strain ssb2, active compounds read low 0.988 | S. cerevisiae deletion strains, locus YNL224C, strain SQS1, active compounds read low 1.01 | S. cerevisiae deletion strains, locus YNL233W, strain BNI4, active compounds read low 0.947 | S. cerevisiae deletion strains, locus YNL248C, strain rpa49, active compounds read low 1.02 | S. cerevisiae deletion strains, locus YNL250W, strain rad50, active compounds read low 0.992 | S. cerevisiae deletion strains, locus YNL271C, strain bni1, active compounds read low 0.994 | S. cerevisiae deletion strains, locus YNL298W, strain CLA4, active compounds read low 0.979 | S. cerevisiae deletion strains, locus YNL307C, strain MCK1, active compounds read low 0.931 | S. cerevisiae deletion strains, locus YNL322C, strain KRE1 (second series), active compounds read low 0.986 | S. cerevisiae deletion strains, locus YNL322C, strain KRE1, active compounds read low 0.997 and 1.03 | S. cerevisiae deletion strains, locus YNR049C, strain mso1, active compounds read low 0.988 | S. cerevisiae deletion strains, locus YNR052C, strain pop2, active compounds read low 1.01 | S. cerevisiae deletion strains, locus YOL006C, strain TOP1, active compounds read low 0.909 | S. cerevisiae deletion strains, locus YOL012C, strain htz1 0.855 | S. cerevisiae deletion strains, locus YOL147C, strain pex11, active compounds read low 0.995 | S. cerevisiae deletion strains, locus YOR001W, strain rrp6, active compounds read low 0.965 | S. cerevisiae deletion strains, locus YOR061W, strain CKA2, active compounds read low 1.01 | S. cerevisiae deletion strains, locus YOR069W, strain VPS5, active compounds read low 1.01 | S. cerevisiae deletion strains, locus YOR070C, strain gyp1, active compounds read low 0.996 | S. cerevisiae deletion strains, locus YOR080W, strain dia2, active compounds read low 0.986 | S. cerevisiae deletion strains, locus YOR083W, strain WHI5 (second series), active compounds read low 1.03 | S. cerevisiae deletion strains, locus YOR083W, strain WHI5, active compounds read low 0.954 | S. cerevisiae deletion strains, locus YOR106W, strain vam3, active compounds read low 0.927 | S. cerevisiae deletion strains, locus YOR136W, strain idh2, active compounds read low 0.991 | S. cerevisiae deletion strains, locus YOR144C, strain elg1, active compounds read low 1.01 | S. cerevisiae deletion strains, locus YOR184W, strain ser1, active compounds read low 0.95 | S. cerevisiae deletion strains, locus YOR231W, strain MKK1, active compounds read low 1.05 | S. cerevisiae deletion strains, locus YOR265W, strain rbl2, active compounds read low 0.987 | S. cerevisiae deletion strains, locus YOR270C, strain vph1, active compounds read low 0.835 | S. cerevisiae deletion strains, locus YOR290C, strain snf2, active compounds read low 1.01 | S. cerevisiae deletion strains, locus YOR316C, strain cot1, active compounds read low 1.01 | S. cerevisiae deletion strains, locus YPL051W, strain arl3, active compounds read low 0.983 | S. cerevisiae deletion strains, locus YPL055C, strain LGE1, active compounds read low 0.918 | S. cerevisiae deletion strains, locus YPL078C, strain atp4, active compounds read low 0.947 | S. cerevisiae deletion strains, locus YPL106C, strain sse1, active compounds read low 1.02 | S. cerevisiae deletion strains, locus YPL240C, strain hsp82, active compounds read low 0.977 | S. cerevisiae deletion strains, locus YPL241C, strain CIN2, active compounds read low 1.01 | S. cerevisiae deletion strains, locus YPL256C, strain CLN2, active compounds read low 1.04 | S. cerevisiae deletion strains, locus YPR119W, strain clb2, active compounds read low 1 | S. cerevisiae deletion strains, locus YPR141C, strain kar3, active compounds read low 0.989 | S. cerevisiae deletion strains, locus YPR163C, strain tif3, active compounds read low 1 | S. cerevisiae deletion strains, locus YPR167C, strain met16, active compounds read low 1 | S. cerevisiae deletion strains, strain wtn01, active compounds read low 0.956 | S. cerevisiae strains, strain wild type, active compounds read low 0.975
